The source of these data is PubChem BioAssay AID651640 (Broad Institute, 2012).

The structures appear in SMILES notation. Values joined by “and” are separate entries in the source; they are usually repeats but may differ in a detail not shown here. Equal entries are not always repeated. Screen size: about 350,000 compounds; about 6,000 (1.7%) were called active. Not shown: some 5% with an inconclusive outcome. The sample holds actives, similar compounds and a random draw of the others, so the mix is not that of the screen. Cut-off read from the data, not from the text of the source: active = CPE inhibition above about 20% (passing the limit was not always enough); inconclusive = no clear call, values can overlap the other calls; tested in BHK-21 cells. Some compounds were tested as several samples or in several runs, with calls that do not always agree.

A short description of this experiment: protection of cells from dengue 2 killing – plate reader, single concentration, primary screen (AID 651640).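 Note: 0% = median of neutral control wells and 100% = median of positive control wells.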 As to conditions: DENV2-infected cells, cytopathic effect rescue, at 9.99 µM, stronger effect = higher value.
For `O=S(=O)(c1ccccc1F)N1[C@@H]2CNC[C@H]1C2c1ccc(-c2cncnc2)cc1` (some centres not stated), the CPE inhibition is -1.33% (inactive). For the compound `CS(=O)(=O)N1[C@H](C#N)[C@H](c2ccc(C#CC3CCCC3)cc2)[C@H]1CO`, the CPE inhibition is 28.9% (active). Then `COc1ccc(S(=O)(=O)N(C)C[C@@H]2Oc3ccc(NC(=O)Nc4c(C)noc4C)cc3C(=O)N([C@H](C)CO)C[C@@H]2C)cc1`, with -4.21% (inactive) and 6.91% (inactive); and `CCNC(=O)C[C@@H]1CC[C@H]2[C@@H](COc3ccc(NC(=O)Cc4cccs4)cc3C(=O)N2C)O1`, with -0.188% (inactive); and `C[C@H](CO)N1C[C@H](C)[C@H](CN(C)Cc2cccc(C(=O)O)c2)Oc2ncc(-c3ccccc3F)cc2C1=O`, with 5.26% (inactive).

On to `OC(CCl)CCl`, for which the CPE inhibition is 32.4% (active). Under `O=C(C[C@@H]1CC[C@@H]2[C@H](COC[C@H](O)CN2C(=O)c2cccnc2)O1)NC1Cc2ccccc2C1` stands -4.15% (inactive). Then `CCOC(=O)[C@]12CCCC=C1N(Cc1ccc3c(c1)OCO3)C(=O)[C@H](CC(=O)N1CCN(C(=O)c3ccco3)CC1)C2`, with -2.94% (inactive).

In the case of `CCCC#Cc1ccc([C@@H]2[C@@H](C#N)N(C(=O)C3CCC3)[C@H]2CO)cc1`, the CPE inhibition is -3.76% (inactive). Under `O=C(C[C@@H]1CC[C@H]2[C@@H](COC[C@@H](O)CN2C(=O)c2ccc3c(c2)OCO3)O1)NC1CCCC1` stands -3.32% (inactive); under `CO[C@@H](CN(C)C(=O)c1ccc2c(c1)OCO2)[C@@H](C)CN([C@H](C)CO)S(=O)(=O)c1ccccc1`, -3.46% (inactive); under `COc1ccccc1-c1ccc([C@@H]2[C@@H](CO)N3CCCCN(C(=O)c4ccncc4)C[C@@H]23)cc1`, -5.15% (inactive). Take `CCC(=O)N1[C@@H](CO)[C@@H](c2ccccc2)C12CN(C(=O)c1cnccn1)C2`: the CPE inhibition was 21.9% (active). Then `CCC(=O)N1[C@@H](CO)[C@@H]2c3ccccc3N(C(=O)c3ccccc3F)C[C@@H]21`, with 26.9% (active); and `CCOC(=O)[C@]12CCCC=C1N(Cc1ccc(Cl)cc1Cl)C(=O)[C@H](CC(=O)N1CCCCC1)C2`, with 4.66% (inactive); and `CCN(CC(=O)NCc1cccs1)C(=O)c1cccc(S(=O)(=O)Nc2ccccc2OC)c1`, with 0.937% (inactive). Regarding `COc1ccc(CCNC(=S)N2CCN(S(=O)(=O)c3ccc(F)cc3)CC2)cc1`, the CPE inhibition is 53.1% (active).

For the compound `COc1cccc(NC(=O)CN(C)C(=O)Cc2ccc(Cl)cc2Cl)c1`, the CPE inhibition was -4.12% (inactive). For the compound `Cc1cccc(-c2ccc(C3[C@H]4CNC[C@@H]3N4S(=O)(=O)c3ccccc3F)cc2)c1` (some centres not stated), the CPE inhibition is -1.96% (inactive) and 22.1% (active).

For the compound `Cc1noc(C)c1S(=O)(=O)N(C)C[C@@H]1OCCCC[C@@H](C)Oc2ccc(NC(=O)Nc3ccccc3)cc2C(=O)N([C@H](C)CO)C[C@@H]1C`, the CPE inhibition is 3.34% (inactive).

On to `COc1ccccc1CNC(=O)C[C@H]1CC[C@@H]2[C@H](COC[C@H](O)CN2Cc2ccccc2)O1`, for which the CPE inhibition was -0.546% (inactive). Under `C[C@@H]1CCCCO[C@@H](CN(C)C(=O)Nc2ccc(F)cc2)[C@H](C)CN([C@@H](C)CO)C(=O)c2cc(NS(=O)(=O)c3ccccc3)ccc2O1` stands -1.25% (inactive); under `C[C@@H]1CCCCO[C@@H](CN(C)CC2CCCCC2)[C@H](C)CN([C@H](C)CO)C(=O)c2cc(NC(=O)C3CCCCC3)ccc2O1`, -14.3% (inactive); under `CO[C@@H]1CN(C)C(=O)c2cc(NS(=O)(=O)c3cn(C)cn3)ccc2OC[C@@H](C)N(CCC(F)(F)F)C[C@H]1C`, -9.32% (inactive).

As to `CCOc1ccccc1Nc1ccc2nonc2c1[N+](=O)[O-]`, the CPE inhibition was 22.7% (active). Then `O=C(C[C@H]1C=C[C@@H](NC(=O)Nc2cc(F)ccc2F)[C@@H](CO)O1)NCc1ccc2c(c1)OCO2`, with 3.1% (inactive); and `COc1ccc([Si](C)(C)[C@@H]2[C@@H](CCO)O[C@]3(C(=O)N(Cc4cccc(N5CCCCC5=O)c4)c4ccccc43)[C@H]2C)cc1`, with 3.86% (inactive).
